{
  "source": "PubChem BioAssay (Tox21)",
  "note": "Inconclusive results are not listed. Active and inactive are the calls of the source. The call rests on the fitted dose curve; in most records, active means well fitted curve in the direction sought with a large enough effect in the repeat runs; inconclusive means weak or mixed curves; inactive means no such curve, though single readings can be large; an effect the other way counts as inactive or inconclusive. On the % scale 0 is the no-effect control and ±100 the full control effect.",
  "data": [
    {"assay": "A CellTox Green Cytotoxicity Assay to monitor cytotoxicity in HEK293 cells - 40 hour (AID 1224871); further: nearly all actives have a fitted effect of over 45% in size; further: potency means the concentration at half of the fitted maximal effect", "conditions": "CellTox Green fluorescence; series mostly up to 76.8 µM; cytotoxicity increase: at the top concentration", "outline": "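Real-time, in one plate: 600 HEK293 cells/well with dead-cell DNA dye, pinned compound after 5 h, 37 C incubation over 40 h; viable cells give no appreciable fluorescence.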", "values": [
      {"molecule": "CN1CCC[C@@H]1Cc1c[nH]c2ccc(CCS(=O)(=O)c3ccccc3)cc12", "cytotoxicity increase": "0.264% [at 35.3 µM] (inactive)"},
      {"molecule": "O=Cc1ccc(F)c(Br)c1", "cytotoxicity increase": "8.78% (inactive)"},
      {"molecule": "Cc1ncc(CO)c(CN)c1O", "cytotoxicity increase": "-15.2% [at 35.3 µM] (inactive)"},
      {"molecule": "N#CSCC(=O)O", "cytotoxicity increase": "-2.52% [at 35.3 µM] (inactive)"},
      {"molecule": "CCCN(CCC)C(=O)C(CCC(=O)O)NC(=O)c1ccccc1", "note": "(stereo not drawn)", "cytotoxicity increase": "-17.7% [at 35.3 µM] (inactive)"},
      {"molecule": "CCN[C@H]1CN(CCCOC)S(=O)(=O)c2sc(S(N)(=O)=O)cc21", "cytotoxicity increase": "16% [at 35.3 µM] (inactive)"},
      {"molecule": "Cc1ccc(C=O)s1", "Potency": "43.6 µM (active)"},
      {"molecule": "COC(=O)C(C)O", "note": "(stereo not drawn)", "cytotoxicity increase": "-10.1% (inactive)"},
      {"molecule": "CCOC(=O)NCCC[Si](OCC)(OCC)OCC", "cytotoxicity increase": "-10% (inactive)"},
      {"molecule": "OCc1ccccc1O", "cytotoxicity increase": "-10.6% [at 35.3 µM] (inactive)"},
      {"molecule": "O=C(C(Cl)Cl)N1CCOC12CCCCC2", "cytotoxicity increase": "-1.53% (inactive)"},
      {"molecule": "CCN(CC)C(=O)N(CC)CC", "cytotoxicity increase": "9.18% (inactive)"},
      {"molecule": "O=C1CCCc2ccccc21", "cytotoxicity increase": "-7.61% (inactive)"},
      {"molecule": "COc1ccccc1N1CCN(CCCNc2cc(=O)n(C)c(=O)n2C)CC1", "cytotoxicity increase": "-3.66% [at 35.3 µM] (inactive)"},
      {"molecule": "CC(=O)O[C@H]1CC[C@@]2(C)C(=CC[C@@H]3[C@@H]2CC[C@]2(C)C(C(C)=O)=CC[C@@H]32)C1", "cytotoxicity increase": "14.1% [at 35.3 µM] (inactive)"},
      {"molecule": "FC(F)(F)C(F)(F)C(F)(F)C(F)(F)C(F)(F)C(F)(F)C(F)(F)C(F)(F)Br", "cytotoxicity increase": "-16.6% [at 35.3 µM] (inactive)"},
      {"molecule": "Cn1cnc2c(F)c(Nc3ccc(Br)cc3Cl)c(C(=O)NOCCO)cc21", "cytotoxicity increase": "-3.71% [at 35.3 µM] (inactive)"},
      {"molecule": "ClC(Cl)Cl", "cytotoxicity increase": "-3.51% (inactive)"},
      {"molecule": "CCCOc1ccc2c(c1)CC[C@@H]1[C@@H]2CC[C@]2(C)C(OC)CC[C@@H]12", "note": "(stereo partly drawn)", "cytotoxicity increase": "11.8% [at 35.3 µM] (inactive)"},
      {"molecule": "CCN(CC)CC1CCCCN1CC(=O)N1c2ccccc2C(=O)Nc2cccnc21", "note": "(stereo not drawn)", "cytotoxicity increase": "22.7% [at 35.3 µM] (inactive)"},
      {"molecule": "O=C(Cl)c1cccc([N+](=O)[O-])c1", "cytotoxicity increase": "1.27% (inactive)"},
      {"molecule": "Cc1cc(NS(=O)(=O)c2ccc(N)cc2)nc(C)n1", "cytotoxicity increase": "-18.8% [at 35.3 µM] (inactive)"},
      {"molecule": "CCCCCCC", "cytotoxicity increase": "8.58% (inactive)"},
      {"molecule": "CCOC(=O)C1CC(=O)C(=C(O)C2CC2)C(=O)C1", "note": "(stereo not drawn)", "cytotoxicity increase": "20.7% (inactive)"},
      {"molecule": "CC(=O)Nc1ccc(C)c(Cl)c1", "cytotoxicity increase": "0.433% (inactive)"},
      {"molecule": "CCCCCCCCc1ccc(S(=O)(=O)O)cc1", "Potency": "54.5 µM (active)"},
      {"molecule": "CCOC(=O)C(Br)c1ccccc1", "note": "(stereo not drawn)", "cytotoxicity increase": "-1.4% (inactive)"},
      {"molecule": "CCOc1ccc2nc(N)sc2c1", "cytotoxicity increase": "2.41% (inactive)"},
      {"molecule": "CCCC(CCC)(C(=O)OCC)C(=O)OCC", "cytotoxicity increase": "-5.33% [at 35.3 µM] (inactive)"},
      {"molecule": "CCC/C=C/CO", "cytotoxicity increase": "-5.36% (inactive)"},
      {"molecule": "CC(=O)OC(C)OC(C)=O", "cytotoxicity increase": "-3.43% (inactive)"},
      {"molecule": "OC[C@H]1O[C@@H](O[C@H]2[C@H](O)[C@@H](O)[C@H](O)O[C@@H]2CO)[C@H](O)[C@@H](O)[C@H]1O", "cytotoxicity increase": "-23.7% (inactive)"},
      {"molecule": "CC(C)S", "cytotoxicity increase": "-0.773% (inactive)"},
      {"molecule": "Clc1cccc(-c2cc(Cl)cc(Cl)c2)c1", "Potency": "37.5 µM (active)"},
      {"molecule": "CCC1(C)NC(=O)NC1=O", "note": "(stereo not drawn)", "cytotoxicity increase": "-9.37% (inactive)"},
      {"molecule": "CCN(CC)CCNC(=O)COc1ccc(Cl)cc1", "cytotoxicity increase": "-6.56% [at 35.3 µM] (inactive)"},
      {"molecule": "CN(C)Cc1ccccc1", "cytotoxicity increase": "-2.23% (inactive)"},
      {"molecule": "COc1ccc(S(=O)(=O)Nc2nnc(CC(C)C)s2)cc1", "cytotoxicity increase": "-18.1% [at 35.3 µM] (inactive)"},
      {"molecule": "O=c1[nH]cnc2c1ncn2[C@@H]1O[C@H](CO)[C@@H](O)[C@H]1O", "cytotoxicity increase": "3.55% [at 35.3 µM] (inactive)"}
    ]},
    {"assay": "qHTS RealTime-Glo MT Cell Viability Assay in HEK293 cells - 16 hour (AID 1224872); further: top concentration of the series differs between compounds; nearly all actives have a fitted effect of over 50% in size", "conditions": "RealTime-Glo luminescence; series mostly up to 76.8 µM; activity change, negative = cytotoxicity: at the top concentration", "outline": "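Tox21 10K qHTS, HEK293, 600 cells/well, RealTime-Glo reagent co-dispensed with cells; 5 h preincubation, compound by pintool, 37 C, luminescence at 0–40 h.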", "values": [
      {"molecule": "CN1CCC[C@@H]1Cc1c[nH]c2ccc(CCS(=O)(=O)c3ccccc3)cc12", "activity change, negative = cytotoxicity": "2.58% [at 35.3 µM] (inactive)"},
      {"molecule": "O=Cc1ccc(F)c(Br)c1", "activity change, negative = cytotoxicity": "7.79% (inactive)"},
      {"molecule": "Cc1ncc(CO)c(CN)c1O", "activity change, negative = cytotoxicity": "1.27% [at 35.3 µM] (inactive)"},
      {"molecule": "N#CSCC(=O)O", "activity change, negative = cytotoxicity": "0.486% [at 35.3 µM] (inactive)"},
      {"molecule": "CCCN(CCC)C(=O)C(CCC(=O)O)NC(=O)c1ccccc1", "note": "(stereo not drawn)", "activity change, negative = cytotoxicity": "6.83% [at 35.3 µM] (inactive)"},
      {"molecule": "CCN[C@H]1CN(CCCOC)S(=O)(=O)c2sc(S(N)(=O)=O)cc21", "activity change, negative = cytotoxicity": "4.56% [at 35.3 µM] (inactive)"},
      {"molecule": "Cc1ccc(C=O)s1", "activity change, negative = cytotoxicity": "-4.93% (inactive)"},
      {"molecule": "COC(=O)C(C)O", "note": "(stereo not drawn)", "activity change, negative = cytotoxicity": "0.729% (inactive)"},
      {"molecule": "CCOC(=O)NCCC[Si](OCC)(OCC)OCC", "activity change, negative = cytotoxicity": "2.76% (inactive)"},
      {"molecule": "OCc1ccccc1O", "activity change, negative = cytotoxicity": "-13.1% [at 35.3 µM] (inactive)"},
      {"molecule": "O=C(C(Cl)Cl)N1CCOC12CCCCC2", "activity change, negative = cytotoxicity": "17.6% (inactive)"},
      {"molecule": "CCN(CC)C(=O)N(CC)CC", "activity change, negative = cytotoxicity": "12.4% (inactive)"},
      {"molecule": "O=C1CCCc2ccccc21", "activity change, negative = cytotoxicity": "14.7% (inactive)"},
      {"molecule": "COc1ccccc1N1CCN(CCCNc2cc(=O)n(C)c(=O)n2C)CC1", "activity change, negative = cytotoxicity": "-21.4% [at 35.3 µM] (inactive)"},
      {"molecule": "CC(=O)O[C@H]1CC[C@@]2(C)C(=CC[C@@H]3[C@@H]2CC[C@]2(C)C(C(C)=O)=CC[C@@H]32)C1", "activity change, negative = cytotoxicity": "-22.6% [at 35.3 µM] (inactive)"},
      {"molecule": "FC(F)(F)C(F)(F)C(F)(F)C(F)(F)C(F)(F)C(F)(F)C(F)(F)C(F)(F)Br", "activity change, negative = cytotoxicity": "6.47% [at 35.3 µM] (inactive)"},
      {"molecule": "Cn1cnc2c(F)c(Nc3ccc(Br)cc3Cl)c(C(=O)NOCCO)cc21", "activity change, negative = cytotoxicity": "0.472% [at 35.3 µM] (inactive)"},
      {"molecule": "ClC(Cl)Cl", "activity change, negative = cytotoxicity": "5.66% (inactive)"},
      {"molecule": "CCCOc1ccc2c(c1)CC[C@@H]1[C@@H]2CC[C@]2(C)C(OC)CC[C@@H]12", "note": "(stereo partly drawn)", "activity change, negative = cytotoxicity": "6.11% [at 35.3 µM] (inactive)"},
      {"molecule": "CCN(CC)CC1CCCCN1CC(=O)N1c2ccccc2C(=O)Nc2cccnc21", "note": "(stereo not drawn)", "activity change, negative = cytotoxicity": "1.21% [at 35.3 µM] (inactive)"},
      {"molecule": "O=C(Cl)c1cccc([N+](=O)[O-])c1", "activity change, negative = cytotoxicity": "4.71% (inactive)"},
      {"molecule": "Cc1cc(NS(=O)(=O)c2ccc(N)cc2)nc(C)n1", "activity change, negative = cytotoxicity": "1.39% [at 35.3 µM] (inactive)"},
      {"molecule": "CCCCCCC", "activity change, negative = cytotoxicity": "-17.5% (inactive)"},
      {"molecule": "CCOC(=O)C1CC(=O)C(=C(O)C2CC2)C(=O)C1", "note": "(stereo not drawn)", "activity change, negative = cytotoxicity": "12% (inactive)"},
      {"molecule": "CC(=O)Nc1ccc(C)c(Cl)c1", "activity change, negative = cytotoxicity": "-12.7% (inactive)"},
      {"molecule": "CCCCCCCCc1ccc(S(=O)(=O)O)cc1", "activity change, negative = cytotoxicity": "-5.17% (inactive)"},
      {"molecule": "CCOC(=O)C(Br)c1ccccc1", "note": "(stereo not drawn)", "activity change, negative = cytotoxicity": "17.5% (inactive)"},
      {"molecule": "CCOc1ccc2nc(N)sc2c1", "activity change, negative = cytotoxicity": "2.55% (inactive)"},
      {"molecule": "CCCC(CCC)(C(=O)OCC)C(=O)OCC", "activity change, negative = cytotoxicity": "4.91% [at 35.3 µM] (inactive)"},
      {"molecule": "CCC/C=C/CO", "activity change, negative = cytotoxicity": "2.27% (inactive)"},
      {"molecule": "CC(=O)OC(C)OC(C)=O", "activity change, negative = cytotoxicity": "3.57% (inactive)"},
      {"molecule": "OC[C@H]1O[C@@H](O[C@H]2[C@H](O)[C@@H](O)[C@H](O)O[C@@H]2CO)[C@H](O)[C@@H](O)[C@H]1O", "activity change, negative = cytotoxicity": "-2.26% (inactive)"},
      {"molecule": "CC(C)S", "activity change, negative = cytotoxicity": "5.28% (inactive)"},
      {"molecule": "Clc1cccc(-c2cc(Cl)cc(Cl)c2)c1", "activity change, negative = cytotoxicity": "-21.3% (inactive)"},
      {"molecule": "CCC1(C)NC(=O)NC1=O", "note": "(stereo not drawn)", "activity change, negative = cytotoxicity": "4.44% (inactive)"},
      {"molecule": "CCN(CC)CCNC(=O)COc1ccc(Cl)cc1", "activity change, negative = cytotoxicity": "2.36% [at 35.3 µM] (inactive)"},
      {"molecule": "CN(C)Cc1ccccc1", "activity change, negative = cytotoxicity": "-1.02% (inactive)"},
      {"molecule": "COc1ccc(S(=O)(=O)Nc2nnc(CC(C)C)s2)cc1", "activity change, negative = cytotoxicity": "12.1% [at 35.3 µM] (inactive)"},
      {"molecule": "O=c1[nH]cnc2c1ncn2[C@@H]1O[C@H](CO)[C@@H](O)[C@H]1O", "activity change, negative = cytotoxicity": "4.89% [at 35.3 µM] (inactive)"}
    ]}
  ]
}
